This note sets out measurements from PubChem BioAssay (NCI).

This is part of a sample that, as a whole, favours compounds with a hit. Of some 83,000 tested, about 20% had one in any assay.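 Assay: single dose, 48 h. Readout: percent growth (0 = no net growth; negative = cell death). Active: <10.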 Values without a mark were called inactive. Calls of active or inactive are those of the source.

What all share (assay): NCI-60 one-dose screen, 48 h (100 = growth as untreated, 0 = no growth, -100 = all killed)
Common to all, as to details: 10 µM unless noted

For assay [1], the system named is RPMI-8226 leukemia.
Assay [2] relates to OVCAR-8 ovarian.
Assay [3] has as its system OVCAR-5 ovarian.
Assay [4] deals with OVCAR-4 ovarian.
For assay [5], the system named is SK-OV-3 ovarian.
Assay [6] has as its system IGROV1 ovarian.
The test system of assay [7] is OVCAR-3 ovarian.
Assay [8] deals with HS 578T breast.
Assay [9] concerns NCI/ADR-RES ovarian.
Assay [10] deals with BT-549 breast.
The subject of assay [11] is MDA-MB-435 melanoma.
In assay [12] the test system is SW-620 colon.
In assay [13] the test system is MCF7 breast.
Assay [14] concerns HCT-116 colon.
Assay [15] deals with HCC-2998 colon.
In assay [16] the test system is KM12 colon.
Assay [17] concerns T-47D breast.

With `CCN(CC)CC(C)(C)C(=O)/C=C/c1ccccc1`, the growth in assay [1] is 39.4%; in [2], 76.6%; in assay [3], 52.4%; in [4], 63.3%; in assay [5], 74.8%; in [6], 74.1%. For the same compound, the growth in assay [7] was 37.7%; in [8] it was 75.5%; in [9] it was 46.8%; in [10], 46%; in assay [11], 40%; in assay [12] it was 35.4%. For the same compound, the growth was 5.47% (active) in [13], 12.8% in [14], 79.3% in assay [15] and 53.9% in [16].

Regarding `C[C@@H]1CC[C@@H]2[C@@H]1[C@H](OC(=O)/C=C/c1ccccc1)[C@]1(c3ccccc3)C[C@@H](OC(=O)CO)[C@@]2(C)O1`, the growth is 97.7% in assay [1]; 54.3% in [2]; 99.8% in assay [3]; 103% in assay [4]; 96.1% in [5]; 93.6% in assay [6]. Moreover, the growth in [7] is 103%; in [8], -20% (active); in assay [9], 62.1%; in assay [17], 89.5%; in assay [10], 17.1%; in [11], 99.2%. Besides, the growth was 96.6% in assay [12], 89.5% in assay [14], 99.4% in [15] and 96% in [16].

In the case of `CCOC(=O)C12CCCC1=CC(=O)CC2` (stereo unspecified), the growth in assay [1] is 98.5%; in assay [2], 96.5%; in [3], 96.3%; in [4], 112%; in [5], 102%; in assay [6], 103%. The growth in assay [7] was 116%; in [8], 98.2%; in [9], 104%; in [10], 110%; in [11] it was 112%; in assay [12], 109%. For the same compound, the growth in assay [13] was 101%; in assay [14], 105%; in [15], 105%; in assay [16], 106%.

In the case of `CS(=O)(=O)c1c(Nc2ccccc2)n[nH]c1N`, the growth in assay [1] is 97.8%; in assay [2] it was 105%; in assay [3] it was 102%; in [4] it was 117%; in assay [5], 103%; in [6], 112%. The growth in [7] was 121%; in assay [8] it was 118%; in assay [9] it was 104%; in assay [17], 104%; in assay [10], 89.1%; in assay [12], 112%. The growth in [14] is 103%; in assay [16], 118%.

As to `O=C(CNC1C2CC3CC(C2)CC1C3)Sc1nnc2sc3ccccc3n12` (stereo unspecified), the growth was 97.3% in [1]; 106% in [2]; 100% in [3]; 87.6% in [4]; 94.2% in [5]; 104% in assay [6]. Further, the growth in assay [7] was 98.2%; in assay [8], 89.5%; in assay [9] it was 99.2%; in assay [17] it was 87.2%; in assay [11], 101%; in assay [12], 94.8%. Moreover, the growth is 88.7% in assay [13], 93.6% in assay [14], 113% in assay [15] and 101% in assay [16].

In the case of `O=C(O)c1ccc(=O)[nH]n1`, the growth was 107% in assay [1]; 103% in [2]; 104% in assay [3]; 113% in [4]; 106% in assay [5]; 137% in [6]. Besides, the growth in assay [7] is 115%; in assay [8] it was 111%; in assay [9] it was 109%; in [17] it was 105%; in [10], 106%; in [11], 112%. In addition, the growth in assay [12] is 102%; in assay [13] it was 97.2%; in assay [14], 106%; in assay [16], 123%.

Take `C[C@H](CCC(=O)O)[C@H]1CC[C@H]2[C@@H]3CC[C@@H]4/C(=C\c5ccco5)C(=O)/C(=C\c5ccco5)C[C@]4(C)[C@H]3CC[C@]12C`: the growth in [1] is 3.68% (active); in assay [2], 70.6%; in [3], 113%; in assay [4], 80%; in assay [5], 121%; in assay [6] it was 93%. Moreover, the growth in [7] is 24.6%; in assay [8], 69.3%; in assay [9], 80%; in assay [17], 55.6%; in assay [10] it was 52.9%; in assay [11], 37.1%. Further, the growth was 27.4% in assay [12], 21.8% in assay [14], 92.8% in assay [15] and 74.5% in [16].

As for `CN[C@@]12CC3(C=CC(=O)C=C3)O[C@]1(Cc1ccc(OC)cc1)N(C)C(=O)N2`, the growth is 17.2% in [1]; 6.34% (active) in assay [2]; 33.1% in [3]; 60.9% in assay [4]; 108% in [5]; 55.3% in assay [6]. The growth was 17.3% in assay [7]; 106% in assay [8]; 47.8% in assay [17]; 44.3% in assay [10]; 31.4% in [11]; 24.6% in assay [12]. For the same compound, the growth in assay [13] is 16.4%; in assay [14] it was 4.01% (active); in assay [15], 100%; in [16], 98.2%.
